Measured values as given in PubChem BioAssay (EPA / NIEHS).
Records with an inconclusive call do not appear. Some compounds were tested as several samples or in several runs, with calls that do not always agree. Calls of active or inactive are those of the source. The calls were made as follows, unless noted: active = hit-call score of the fitted dose curve at least 0.9, where 1 is the maximum; inactive = score below 0.9.

Experiments:
[1] = CCTE_Shafer_MEA_dev_firing_rate_mean: CCTE's Neural Network Formation Assay for Mean Firing Rate, Shafer Lab (AID 2284031)
How it was run: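 Spike frequency (spikes/recording length, averaged over active electrodes) was recorded on days 5, 7, 9 and 12 and collapsed to AUC; rat cortical cultures received compound continuously over 12 days of network development.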

[2] = CCTE_Shafer_MEA_dev_per_burst_spike_percent: CCTE's Neural Network Formation Assay for Percent of Spikes in a Burst, Shafer Lab (AID 2284032)
How it was run: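 Value is trapezoidal AUC over recordings on days 5, 7, 9 and 12 of the well-mean fraction of spikes falling in single-electrode bursts; rat cortical cultures exposed continuously from plating, treatment renewed DIV 5 and 9, fitted downward against DMSO.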

[3] = CCTE_Shafer_MEA_dev_active_electrodes_number: CCTE's Neural Network Formation Assay for Number of Active Electrodes, Shafer Lab (AID 2284040; active = hit-call score of the fitted dose curve at least 0.9, where 1 is the maximum)
How it was run: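 Counts electrodes per well firing at least 5 spikes/min, recorded on days 5, 7, 9 and 12 in rat cortical cultures dosed continuously from plating (treatment refreshed DIV 5, 9). Value is the area under the curve over recordings, fitted downward relative to DMSO.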

[4] = CCTE_Shafer_MEA_dev_bursting_electrodes_number: CCTE's Neural Network Formation Assay for Number of Bursting Electrodes, Shafer Lab (AID 2284043; active = hit-call score of the fitted dose curve at least 0.9, where 1 is the maximum)
How it was run: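 Counted: electrodes with burst rate ≥1 per 2 min in each well. Cells: primary rat cortex, 1.5 x 10^5/well, on 16-electrode MEA wells. Exposure: DIV 0–12, compound renewed DIV 5 and 9. Recording days 5, 7, 9, 12; AUC vs DMSO baseline.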

[5] = CCTE_Shafer_MEA_dev_per_burst_interspike_interval: CCTE's Neural Network Formation Assay for Burst Interspike Interval, Shafer Lab (AID 2284044)
How it was run: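 Primary rat cortical neurons on 48-well MEA plates, exposed from day 0 through day 12, treatment renewed at DIV 5 and 9. Within-burst interspike interval recorded days 5, 7, 9, 12, well-averaged, summarised as AUC; negative fit versus DMSO.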

[6] = CCTE_Shafer_MEA_dev_burst_duration_mean: CCTE's Neural Network Formation Assay for Mean Burst Duration, Shafer Lab (AID 2284045)
How it was run: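 Network-formation assay in primary rat cortical neurons; treatment spans twelve days of development. Mean burst duration per well is integrated by trapezoidal AUC and fitted in the loss-of-signal direction against DMSO baseline.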

[7] = CCTE_Shafer_MEA_dev_interburst_interval_mean: CCTE's Neural Network Formation Assay for Mean Interburst Interval, Shafer Lab (AID 2284046);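 also: well-mean interburst interval of bursting electrodes as AUC over four recording days; curve fitted for decrease in interburst interval relative to DMSO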
How it was run: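 Network formation assay in primary rat cortical cultures, exposed from DIV 0 to 12. Mean interburst interval per well, integrated as AUC over four recordings.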

[8] = CCTE_Shafer_MEA_dev_network_spike_number: CCTE's Neural Network Formation Assay for Number of Network Spikes, Shafer Lab (AID 2284048);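 also: synchronized bursts across electrodes counted on days 5 7 9 12 and integrated as AUC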
How it was run: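 Extracellular recordings from 16-electrode wells track network formation in rat cortical cultures under continuous treatment from plating. The endpoint is network spike number, expressed as AUC across DIV 5–12 relative to DMSO vehicle.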

[9] = CCTE_Shafer_MEA_dev_network_spike_peak: CCTE's Neural Network Formation Assay for Mean Number of Electrodes in Network Spike, Shafer Lab (AID 2284049)
How it was run: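 Continuous 12-day exposure of rat cortical cultures, starting at plating, on MEA plates. Endpoint: electrodes participating in network-spike peaks, AUC across DIV 5–12, DMSO as negative control.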

[10] = CCTE_Shafer_MEA_dev_spike_duration_mean: CCTE's Neural Network Formation Assay for Mean Spike Duration, Shafer Lab (AID 2284051);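 also: mean network spike duration pooled as area under curve over DIV 5 to 12 recordings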
How it was run: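 With DMSO as baseline, loss of mean network spike duration was scored from extracellular recordings of rat cortical neurons on MEA plates. Exposure spanned plating to DIV 12; the four recording days were collapsed into one AUC value.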

[11] = CCTE_Shafer_MEA_dev_per_network_spike_spike_number_mean: CCTE's Neural Network Formation Assay for Mean Number of Spikes in a Network Spike, Shafer Lab (AID 2284053)
How it was run: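 First, rat cortical cells (1.5 x 10^5/well) were seeded onto MEA wells; second, dosing began at plating and was refreshed on DIV 5 and 9; finally, network-spike spike counts across DIV 5–12 were summarized as AUC.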

[12] = CCTE_Shafer_MEA_dev_per_network_spike_spike_percent: CCTE's Neural Network Formation Assay for Percent of Spikes in a Network Spike, Shafer Lab (AID 2284054)
How it was run: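 Developing networks of rat cortical neurons are dosed at day 0 and recorded extracellularly four times up to day 12. The endpoint is the area under the curve of percent spikes in network spikes, fitted in the negative direction relative to DMSO.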

[13] = CCTE_Shafer_MEA_dev_LDH: CCTE's Lactate Dehydrogenase Assay for Cytotoxicity in the Neural Network Formation Assay, Shafer Lab (AID 2284068; active = hit-call score of the fitted dose curve at least 0.9, where 1 is the maximum;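 also: exposure for twelve days from plating with re-dosing on DIV 5 and 9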)
How it was run: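 Developing rat cortical networks on MEA plates are exposed to compound for 12 days from plating. LDH activity is measured spectrophotometrically, with DMSO as baseline.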

[14] = CCTE_Shafer_MEA_dev_AB: CCTE's Alamar Blue Assay for Cytotoxicity in the Neural Network Formation Assay, Shafer Lab (AID 2284083; active = hit-call score of the fitted dose curve at least 0.9, where 1 is the maximum;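 also: resazurin reduction fluorescence as viability of cultured neurons; twelve days of exposure from plating with re-dosing on DIV 5 and 9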)
How it was run: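 Cytotoxicity companion to the developmental MEA: primary rat cortical neurons, 12-day exposure starting day 0, compound refreshed DIV 5 and 9; resazurin fluorescence, fitted against DMSO vehicle.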

[15] = CCTE_Shafer_MEA_dev_mutual_information_norm: CCTE's Neural Network Formation Assay for Mutual Information Normalization, Shafer Lab (AID 2284091)
How it was run: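 Exposure of primary rat cortical neurons began at plating and ran to DIV 12, with full media and treatment renewal after DIV 5 and 9 recordings. Mutual information AUC (DIV 5–12) was analysed for loss versus DMSO.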

[16] = CCTE_Shafer_MEA_dev_correlation_coefficient_mean: CCTE's Neural Network Formation Assay for Mean Correlation Coefficient, Shafer Lab (AID 2284093)
How it was run: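 Extracellular firing from rat cortical networks on 48-well MEAs, DMSO-referenced, negative fitting direction. Compound present from plating to DIV12; mean pairwise correlation per well integrated over DIV5–12 recordings by trapezoidal AUC.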

[17] = UKN2_HCS_IMR90_neural_migration: University of Konstanz (UKN) Leist Lab Neural Crest Cell Migration Assay in human induced IMR90 Pluripotent Stem Cells (UKN2) (AID 2284204); settings: actives raise or lower the signal
How it was run: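 Using a 96-well stopper format with PLO/laminin/fibronectin coating, neural crest cells from iPSC migrate in cytokine-supplemented N2-S medium; after 24 h, chemicals are applied for a further 24 h, then cells are imaged after dye staining.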

[18] = IUF_NPC1b_proliferation_BrdU_72hr: Leibniz Research Institute for Environmental Medicine (IUF) 72-hour Neural Progenitor Cell Bromodeoxyuridine (BrdU) Proliferation Assay (NPC1b) (AID 2284207)
How it was run: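 Neural progenitor spheres of human fetal origin are treated for three days; BrdU added for the last 16 h is quantified by luminescence ELISA, with DMSO as baseline and EGF/FGF omission as positive control.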

[19] = IUF_NPC1a_proliferation_area_72hr: Leibniz Research Institute for Environmental Medicine (IUF) 72-hour Neural Progenitor Cell Proliferation Area Assay (NPC1a) (AID 2284208)
How it was run: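 Single 0.25–0.35 mm human fetal neural progenitor spheres in proliferation medium with EGF and FGF, exposed 72 h from plating without renewal at 37C, pH 7.2-7.6. Sphere area growth measured by automated phase-contrast imaging, relative to DMSO.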

[20] = IUF_NPC1_viability_72hr: Viability Assessment at 72 hours in the Leibniz Research Institute for Environmental Medicine (IUF) Neural Progenitor Cell Proliferation Assay (NPC1) (AID 2284209)
How it was run: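 Viability was measured by resazurin-to-resorufin fluorescence (alamar blue) after 72 h of continuous exposure without compound renewal. Each well held one hNPC sphere (gestational week 16-19 fetal cortex, 0.25-0.35 mm) cultured in EGF/FGF proliferation medium at 37C and pH 7.2-7.6.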

[21] = CCTE_Mundy_HCI_Cortical_Synap_Neur_Matur_NeuriteSpotCountPerNeuriteLength: CCTE's Synaptogenesis and Neurite Maturation Assay in rat cortical cells for Neurite Spot Count per Neurite Length, Mundy Lab (AID 2284210)
How it was run: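 Neurite-associated synapse density (synaptophysin puncta per unit neurite length) is measured by fluorescence high-content imaging in rat cortical cultures treated from DIV 7 and fixed at DIV 12, with DMSO as negative control.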

[22] = CCTE_Mundy_HCI_Cortical_Synap_Neur_Matur_BPCount: CCTE's Synaptogenesis and Neurite Maturation Assay in rat cortical cells for Branch Point Count, Mundy Lab (AID 2284211)
How it was run: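 HCI read-out of branch points from MAP2/synaptophysin/Hoechst immunofluorescence; rat cortical cultures, AraC DIV 5, dosing DIV 7, fixed DIV 12; fit in positive direction vs DMSO baseline.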

[23] = CCTE_Mundy_HCI_Cortical_NOG_NeuriteCount: CCTE's Neurite Outgrowth Assay in rat cortical cells for Neurite Count, Mundy Lab (AID 2284212);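 also: cells fixed about two days after chemical exposure began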
How it was run: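 Rat cortical primary cells; compound added 2 h post-plating, 1/10 dilution of working solution. Anti-betaIII-tubulin/AF488 ICC; ArrayScan neurite count vs DMSO.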

[24] = CCTE_Mundy_HCI_Cortical_NOG_NeuriteLength: CCTE's Neurite Outgrowth Assay in rat cortical cells for Neurite Length, Mundy Lab (AID 2284213)
How it was run: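 First, rat primary cortical cells were plated and, 2 h later, given test chemical as a 1/10 dilution. Finally, βIII-tubulin immunostaining enabled automated imaging of neurite length.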

Measured: AC50

CCCCCC=C(C)C(CC)CCO (stereo not given)
inactive: [1] | [2] | [3] | [4] | [5] | [6] | [7] | [8] | [9] | [10] | [11] | [12] | [13] | [14] | [15] | [16] | [17] | [18] | [19] | [20] | [21] | [22] | [23] | [24]
active: [12] 5 µM
